Only some compounds are listed: those with a hit (about 3.8% of all), similar ones and a draw of the others.
ERa coact pot: enhancers of ERα–SRC-1 coactivator binding, primary screen, biochemical, TR-FRET, ERα LBD, low estradiol; Estrogen receptor (Homo sapiens), P03372; TR-FRET ERalpha-LBD/SRC-Cy5 coactivator binding, 2 h; 100 = basal binding, no effect; coactivator binding (% of control), % at 25.6 µM; actives 1.3% (n = 86,000); in the data active = activity above about 200%;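 also: binding measured in presence of low estradiol as agonist stimulus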
ERa coact inh: ERα–SRC-1 coactivator interaction inhibitors, primary screen, biochemical, TR-FRET, ERα LBD, estradiol-bound. Estrogen receptor (Homo sapiens), P03372. TR-FRET ER-alpha LBD / SRC-1 peptide. inhibition, % at 25.6 µM. actives 1.7% (n = 86,000). AID 629, 2007; in the data active = inhibition above about 50%
MT1-MMP txn act: MT1-MMP promoter reporter activation – cell-based, luciferase luminescence, primary screen; HT1080 MT1-MMP promoter luciferase reporter, overnight; active compounds read high; activation factor at 10 µM; actives 0.16% (n = 86,000);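 active = activation factor of at least 2 for MT1-MMP transcription at 10 µM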
hDAT+cocaine: changed hDAT dopamine uptake under cocaine IC80, either direction, primary screen, cocaine antagonist project, cell-based, LLC-PK1 hDAT, [14C]-dopamine uptake, MLSMR; Sodium-dependent dopamine transporter (Homo sapiens), Q01959; LLC-PK1 hDAT cells, [14C]-dopamine uptake with cocaine IC80; actives deviate in either direction; B-score at 10 µM; actives 1.3% (n = 110,000);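 active = Z score or B-score, a plate-position-corrected score, falls beyond the plate's 99.7% confidence bounds, in either direction; inactive = both scores lie inside the 99.7% bounds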
ERb SRC1 inh: inhibitors of ERβ-SRC1 coactivator interaction, primary screen, biochemical, TR-FRET, ERβ LBD, SRC-1 peptide; Estrogen receptor beta (Homo sapiens), Q92731; TR-FRET ER-beta LBD / SRC1-Cy5 peptide binding; receptor agonist-loaded with 1 µM estradiol; inhibition, % at 25.6 µM; actives 1.3% (n = 86,000);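 active = compounds whose percent inhibition of the receptor-coactivator binding signal exceeds about 50% in the single-dose screen, limit read from the data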
Target sequence (Q92731 whole entry, looked up, the tested form may be a part): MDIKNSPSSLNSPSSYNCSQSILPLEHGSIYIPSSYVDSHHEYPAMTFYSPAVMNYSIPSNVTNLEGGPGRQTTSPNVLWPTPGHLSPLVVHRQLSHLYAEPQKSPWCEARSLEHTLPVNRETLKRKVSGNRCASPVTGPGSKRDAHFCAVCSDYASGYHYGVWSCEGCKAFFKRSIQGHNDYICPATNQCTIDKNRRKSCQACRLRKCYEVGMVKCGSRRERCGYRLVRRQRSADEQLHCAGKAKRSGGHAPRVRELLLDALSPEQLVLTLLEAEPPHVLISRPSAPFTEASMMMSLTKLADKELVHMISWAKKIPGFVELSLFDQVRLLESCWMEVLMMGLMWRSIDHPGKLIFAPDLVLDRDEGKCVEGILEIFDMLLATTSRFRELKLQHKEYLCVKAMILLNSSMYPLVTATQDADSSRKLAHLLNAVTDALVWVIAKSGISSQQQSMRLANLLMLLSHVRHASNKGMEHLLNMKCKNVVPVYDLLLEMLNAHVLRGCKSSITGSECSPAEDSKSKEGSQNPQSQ
Numbers stand for hits; 0 = inactive; - = not tested or not shown; [ ] = remark or other dose.

SMILES	ERa coact pot	ERa coact inh	MT1-MMP txn act	hDAT+cocaine	ERb SRC1 inh
Cc1ccc(-c2nn3c(C)nnc3s2)cc1NC(=O)c1ccc(Br)o1	0	0	0	0	0
CCOC(=O)c1cccc(NC(=O)CSc2nnc(C)n2Cc2ccccc2)c1	0	0	0	3.35	0
O=C(COc1ccc(Cl)cc1)Nc1ccc(N2CCN(C(=O)c3ccco3)CC2)cc1	-	-	-	0	-
O=[N+]([O-])c1cc(/C=N\Nc2nccs2)ccc1O	0	100[fluorescence artefact?]	0	-	100[fluorescence artefact?]
CCOc1cccc(C(=O)NC(=S)Nc2ccc(N3CCCC3)cc2)c1	-	-	-	0.76	-
COc1ccc(NC(=O)N2CCc3ccccc32)cc1	0	0	-	0	0
c1ccc(-c2nnc3ccc(N4CCCC4)nn23)cc1	0	0	-	0	0
CCOC(=O)N1CCc2c(sc3c2C(=O)NC(c2ccc(-c4ccc(Cl)cc4)o2)N3)C1 (stereo not drawn)	0	79	0	-	56[fluorescence artefact?]
Cc1ccc(-c2nn3c(C)nnc3s2)cc1NC(=O)c1ccc(-c2cccc(Cl)c2)o1	0	66	0	0	0
O=C(Cc1ccccc1)NCC(=O)N1CCCCCC1	0	0	-	0	0
O=C(N1CCOCC1)N1CCN(c2ccccc2)CC1	0	0	0	0	0
Cc1ccc(N=Nc2c(N)[nH]n3c(=O)cc(-c4ccccc4)nc23)cc1	-	-	-	1.6	-
O=C(CN1CCC(n2nnc3cc(F)ccc32)CC1)NC1CC1	0	0	0	-	0
CCOC(=O)N1CCN(C(=O)c2ccc3c(=O)n(CCc4ccccc4)c(=S)[nH]c3c2)CC1	0	0	0	0	0
CCCCNC(=O)c1onc(CSc2cccc(C)c2)c1C(=O)O	-	-	-	0	-
CC(NC(=O)CCSc1nc(-c2ccc3c(c2)OCO3)cc(C(F)(F)F)n1)c1ccccc1 (stereo not drawn)	0	90	0	0	0
C#CCOC(=O)C(NC(=O)c1ccccc1)=C1CCCCC1	0	0	0	0	0
O=C(O)C1C2C=CC3(CN(Cc4ccncc4)C(=O)C13)O2 (stereo not drawn)	-	-	0	-8.7	-
CCOc1ccc(Nc2oc(-c3ccc(Cl)cc3)nc2C#N)cc1	0	0	0	0	0
COC(=O)[C@@H]1C[C@H]1[C@@H](NS(=O)(=O)c1ccc2ccccc2c1)c1ccccc1	-	-	0	-	-
CCn1c2ccccc2c2cc(C3C(C#N)=C(N)OC4=C3C(=O)CC(C)(C)C4)ccc21 (stereo not drawn)	0	0	0	-	0
O=S(=O)(Nc1nc2ccccc2s1)c1ccc(Cl)s1	0	0	0	-3.6	0
CCCc1[nH][nH]c(=O)c1C(c1cccc(Cl)c1)C(C#N)C#N (stereo not drawn)	0	0	0	-9.4	0
CC(C)C(=O)Nc1cccc(NC(=S)NC(=O)c2ccccc2Cl)c1	-	-	-	0	-
NC(=O)c1ccc([N+](=O)[O-])cc1SCc1ccccc1	0	0	0	0	53[fluorescence artefact?]
SMILES	ERa coact pot	ERa coact inh	MT1-MMP txn act	hDAT+cocaine	ERb SRC1 inh
CCCn1c(SCC(=O)NC2CCCCC2C)n[nH]c1=O (stereo not drawn)	0	0	-	0	0
CC(C)(C)CN1C(N)=NC[C@@H]1c1ccccc1	-	-	-	0	-
CC(=O)CCCCn1cnc2c1c(=O)n(C)c(=O)n2C	-	-	-	0	-
CC(=O)c1sc(NC(=O)c2ccco2)nc1-c1ccccc1	0	0	0	0	0
Cc1ccc(S(=O)(=O)Cc2ccc(C(=O)O)o2)cc1	0	68.7	0	0	76.0
c1ccc(-c2nn3c(Cn4nnc5ccccc54)nnc3s2)nc1	0	85[fluorescence artefact?]	0	0	0
CCn1c(=S)sc2c(=O)[nH]c(C)nc21	0	0	0	-9	0
CCN(CC)CCOc1nc(C)nc2c1oc1ccccc12	0	0	0	0	0
O=C(CSc1n[nH]c(-c2ccccc2)n1)c1ccc(O)c(O)c1	0	67[fluorescence artefact?]	0	0	77[fluorescence artefact?]
O=C(Nc1ccc2c(c1)OCO2)C(c1ccc(Cl)cc1)N1CCN(C(=O)c2ccco2)CC1 (stereo not drawn)	0	0	0	2.36	0
Cc1ccc2c(CC(=O)OCc3nc(N)nc(Nc4ccccc4C)n3)coc2c1	0	0	0	0	0
O=C(Nc1c(C(=O)O)[nH]c2ccccc12)NC1CCCCC1	0	0	0	-2.1	0
CN1/C(=C\C(=O)COC(=O)Cn2nnc(-c3ccccc3)n2)C(C)(C)c2ccccc21	291.6	0	0	0	0
CCC1=C(OC(=O)N(CC)CC)N2C(=O)OC(=NCCc3c[nH]c4ccccc34)[C@]2(Cc2ccccc2)[C@H]2C1=CC[C@H]1C(=O)N(C)C(=O)[C@H]12	-	-	0	0	-
Cc1cc(-c2ccccc2)n(-c2ccc(C(=O)N3CCN(c4ncccn4)CC3)cc2)n1	0	0	0	2.5	0
Cc1ccccc1NC(=O)CSc1nnc(-c2ccoc2C)n1CCc1ccccc1	0	0	0	0	0
COc1ccc(NC(=O)CSc2nnc(-c3cccs3)n2-c2ccccc2)cc1	323.4[fluorescence artefact?]	0	0	0	0
COc1ccccc1-c1noc(-c2cccnc2)n1	0	0	0	0	0
CCOC(=O)C1=C(O)/C(=C/c2ccc(C)o2)SC1=NC(=O)c1ccccc1C	0	64.0[fluorescence artefact?]	0	-	0
Cc1nnc(SCC(=O)NCc2ccco2)n1-c1ccccc1	0	0	0	0	0
C=CCn1c(=O)c2ccccc2n2c(SCc3nc4ccccc4s3)nnc12	0	0	0	3.6	0
COc1ccc(CCc2cc(OC)cc(=O)o2)cc1	-	-	-	0	-
CCCSc1nnc(NC(=O)Nc2ccccc2)s1	0	0	0	-	0
CN1C(C(=O)NCc2ccc(OC(F)(F)F)cc2)CC2Cn3c(nc4ccccc43)C21 (stereo not drawn)	-	-	-	0	-
CC1(c2nnc(-c3ccc(F)cc3)o2)CC(c2cccnc2)=NO1 (stereo not drawn)	-	-	-	0	-
COc1nc2ccccc2cc1-c1noc(-c2cccnc2)n1	214.7[fluorescence artefact?]	0	0	-	0
CCC(Sc1nc2c(c(=O)n1CC)SC(C)C2)C(=O)OC (stereo not drawn)	0	0	-	0	0
Cc1ccc(NS(=O)(=O)c2cccc(C(=O)OCC(=O)NCc3ccco3)c2)cc1	0	53	0	0	0
CCN(CC)CC#CCC(C)(c1ccccc1)c1ccccc1	-	-	-	0	-

Screening results (PubChem BioAssay)
